The nature of assay [1]: ATG_TAL_CIS: Attagene CIS-FACTORIAL HepG2 Assay for human TAL Basal Promoter (AID 2282966).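 Further: background control endpoint measuring basal TAL promoter reporter mRNA not a specific factor.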 Particulars: HepG2 Attagene cis-factorial TAL promoter reporter; actives raise or lower the signal. In outline:
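HepG2 cells were transiently transfected with promoter-driven multiplexed reporter units and dosed for 24 h. Reporter mRNA was measured by RT-PCR with capillary electrophoresis fluorescence; bidirectional fits used DMSO as baseline, serving as a background control.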

The nature of assay [2]: ATG_TGFb_CIS: Attagene CIS-FACTORIAL HepG2 Assay for human Transforming Growth Factor (TGF) (AID 2282967). Particulars: HepG2 Attagene CIS TGFb reporter, mRNA transcription; actives raise or lower the signal. In outline: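 HepG2 cells transiently transfected with cis-promoter-driven multiplexed reporter units; 24 h compound exposure. Reporter mRNA measured by RT-PCR, 6-FAM labeling, HpaI digestion and capillary electrophoresis; bidirectional fit versus DMSO baseline.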

Assay [3] in a line: ATG_VDRE_CIS: Attagene CIS-FACTORIAL HepG2 Assay for human Vitamin D Receptor Element (VDRE) (AID 2282968). Particulars: HepG2 VDRE cis-reporter transcription, actives raise or lower the signal. The essentials:
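HepG2 cells transiently transfected with cis-element reporter units, dosed 24 h; reporter mRNA measured by RT-PCR, 6-FAM labeling, HpaI digestion and capillary electrophoresis. Activity fitted bidirectionally against DMSO baseline.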

Assay [4] addresses Nuclear receptor subfamily 1 group I member 3 (Homo sapiens) (UniProt Q14994). The assay is described as follows: ATG_CAR_TRANS: Attagene TRANS-FACTORIAL HepG2 Assay for human Constitutive Androstane Receptor (CAR) (AID 2282969; active means hit-call score of the fitted dose curve at least 0.9, where 1 is the maximum;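 further: activators raise reporter mRNA above DMSO so AC50 marks induction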). Particulars: HepG2 Attagene TRANS-FACTORIAL CAR reporter. The essentials: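 HepG2 cells transiently transfected with multiplexed GAL4-UAS reporter units expressing chimeric NR-Gal4 proteins; compound exposure 24 h. Reporter mRNA measured by RT-PCR, 6-FAM labelling, HpaI digestion and capillary electrophoresis; gain-of-signal fitted against DMSO baseline.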

The target in assay [5] is X-box-binding protein 1 (Homo sapiens) (UniProt P17861). The assay is described as follows: ATG_Xbp1_CIS: Attagene CIS-FACTORIAL HepG2 Assay for human X-box Binding Protein 1 (XBP1) (AID 2282972). The settings on record: HepG2 XBP1 cis-element reporter, Attagene multiplex; actives raise or lower the signal. In outline: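 HepG2 cells transiently transfected with cis-regulated multiple reporter transcription units; endogenous transcription factor activity measured 24 hours after chemical dosing. Reporter mRNA quantified by RT-PCR, 6-FAM primer extension, HpaI digestion and capillary electrophoresis; bidirectional fitting versus DMSO.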

The nature of assay [6]: ATG_GAL4_TRANS: Attagene TRANS-FACTORIAL HepG2 Assay for GAL4 (Internal Marker) (AID 2282976; active means hit-call score of the fitted dose curve at least 0.9, where 1 is the maximum). Particulars: HepG2 Attagene TRANS GAL4 internal marker reporter. The essentials: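 HepG2 cells transiently transfected with multiplexed GAL4-UAS reporter constructs were dosed for 24 h. Reporter mRNA was measured by RT-PCR, 6-FAM primer extension, HpaI digestion and capillary electrophoresis, and gain of signal was fitted relative to DMSO.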

The target of assay [7] is Hepatocyte nuclear factor 4-alpha (Homo sapiens) (UniProt P41235). The assay is described as follows: ATG_HNF4a_TRANS: Attagene TRANS-FACTORIAL HepG2 Assay for human Hepatocyte Nuclear Factor 4 alpha (HNF4a) (AID 2282982; active means hit-call score of the fitted dose curve at least 0.9, where 1 is the maximum). The settings on record: HepG2 HNF4a transactivation reporter, mRNA readout. The essentials:
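HepG2 cells transiently transfected with multiplexed GAL4-UAS reporter units responsive to chimeric NR-GAL4 proteins; compound exposure 24 h. Reporter mRNA quantified by RT-PCR, 6-FAM labelling, HpaI digestion and capillary electrophoresis; gain of signal versus DMSO baseline.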

The nature of assay [8]: ATG_M_06_TRANS: Attagene TRANS-FACTORIAL HepG2 Assay for M06 Transcription Factor (Internal Marker) (AID 2282983; active means hit-call score of the fitted dose curve at least 0.9, where 1 is the maximum;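 further: reporter transcript level by RT-PCR then capillary electrophoresis fluorescence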). Particulars: HepG2 Attagene TRANS M06 internal marker reporter. The essentials:
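HepG2 cells transiently transfected with multiplexed GAL4-UAS reporter transcription units; after 24 h compound exposure, reporter mRNA measured by RT-PCR, FAM-labelled primer extension, HpaI digestion and capillary electrophoresis. Gain-of-signal fitted versus DMSO baseline; background control readout.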

Assay [9] is described as follows: ATG_M_32_TRANS: Attagene TRANS-FACTORIAL HepG2 Assay for M32 Transcription Factor (Internal Marker) (AID 2282984; active means hit-call score of the fitted dose curve at least 0.9, where 1 is the maximum). The settings on record: HepG2 Attagene TRANS M32 internal marker reporter. In outline:
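HepG2 cells transiently transfected with multiple GAL4-UAS reporter transcription units, dosed for 24 hours; reporter mRNA quantified by RT-PCR, 6-FAM primer extension, HpaI digestion and capillary electrophoresis. Gain-of-signal fitted versus DMSO baseline; internal background-control marker.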

The target in assay [10] is Nuclear receptor subfamily 4 group A member 2 (Homo sapiens) (UniProt P43354). The assay is described as follows: ATG_NURR1_TRANS: Attagene TRANS-FACTORIAL HepG2 Assay for human Nuclear Receptor Related Protein 1 (NURR1) (AID 2282985; active means hit-call score of the fitted dose curve at least 0.9, where 1 is the maximum). The settings on record: HepG2 Attagene TRANS reporter, mRNA readout. In outline: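 HepG2 cells transiently transfected with GAL4-UAS reporter units and chimeric NR-Gal4 constructs; chemical exposure 24 h. Reporter mRNA quantified by RT-PCR, fluorescent labelling and capillary electrophoresis; gain of signal fitted relative to DMSO baseline.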

In assay [11] the target is Transcriptional activator Myb (Homo sapiens) (UniProt P10242). The assay is described as follows: ATG_Myb_CIS: Attagene CIS-FACTORIAL HepG2 Assay for human Myeloblastosis (Myb) Proto-Oncogene Transcription Factor (AID 2282986). Particulars: HepG2 Attagene CIS-FACTORIAL Myb reporter transcription; actives raise or lower the signal. The essentials: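 After 24 h of compound dosing, total RNA from transfected HepG2 cells is reverse-transcribed and the reporter sequences amplified, labeled and separated by capillary electrophoresis. Values come from bidirectional fitting against DMSO.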

In assay [12] the target is Nuclear respiratory factor 1 (Homo sapiens) (UniProt Q16656). The assay is described as follows: ATG_NRF1_CIS: Attagene CIS-FACTORIAL HepG2 Assay for human Nuclear Respiratory Factor 1 (NRF1) Orphan Gene (AID 2282987). The settings on record: HepG2 NRF1 cis-element reporter, Attagene multiplex; actives raise or lower the signal. The essentials: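 Measured: fluorescent reporter-specific RT-PCR products from transfected HepG2 cells, separated by capillary electrophoresis. Exposure lasted 24 h. Analysis used bidirectional curve fitting with DMSO as negative control.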

Assay [13] can be described thus: ATG_NFI_CIS: Attagene CIS-FACTORIAL HepG2 Assay for human Nuclear Factor I (NFI) (AID 2282989). Particulars: HepG2 cis-regulatory reporter, NFI response element transcription; actives raise or lower the signal. The essentials: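 HepG2 cells transiently transfected with cis-element-driven multiplexed reporter transcription units, dosed for 24 h. Reporter mRNA quantified by RT-PCR, fluorescent labelling, HpaI digestion and capillary electrophoresis; bidirectional fit versus DMSO baseline.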

For assay [14], the target named is Steroid hormone receptor ERR1 (Homo sapiens) (UniProt P11474). The assay is described as follows: ATG_ERRa_TRANS: Attagene TRANS-FACTORIAL HepG2 Assay for human Estrogen-Related Receptor alpha (ERRa) (AID 2282971; active means hit-call score of the fitted dose curve at least 0.9, where 1 is the maximum). The settings on record: HepG2 Attagene TRANS reporter, ERRa transactivation. The essentials: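 HepG2 cells transiently transfected with multiplexed GAL4-UAS reporter units reading chimeric ERRa-Gal4 activity; 24 h compound exposure. Reporter mRNA measured by RT-PCR, 6-FAM labelling, HpaI digest and capillary electrophoresis; gain of signal fitted versus DMSO baseline.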

Assay [15] has as its target Glucocorticoid receptor (Homo sapiens) (UniProt P04150). The assay is described as follows: ATG_GR_TRANS: Attagene TRANS-FACTORIAL HepG2 Assay for human Glucocorticoid Receptor (GR) (AID 2282978; active means hit-call score of the fitted dose curve at least 0.9, where 1 is the maximum;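 further: activators score as hits since higher reporter transcript over DMSO is fitted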). Particulars: HepG2 Attagene TRANS GR reporter, mRNA transcription. In outline: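 After 24 h incubation with test chemical, transfected HepG2 cells were lysed for RNA; reporter cDNA was amplified, FAM-labelled, HpaI-digested and sized on a capillary analyser. Signal gain relative to DMSO was scored.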

The target in assay [16] is Estrogen receptor (Homo sapiens) (UniProt P03372). The assay is described as follows: ATG_ERa_TRANS: Attagene TRANS-FACTORIAL HepG2 Assay for human Estrogen Receptor alpha (ERa) (AID 2282970; active means hit-call score of the fitted dose curve at least 0.9, where 1 is the maximum). The settings on record: HepG2 Attagene TRANS ERa GAL4 reporter, mRNA. The essentials: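 HepG2 cells transiently transfected with multiplexed GAL4-UAS reporter units; ERa activity read via exogenous chimeric NR-Gal4 protein. After 24 hour compound exposure, reporter mRNA measured by RT-PCR with 6-FAM labelling and capillary electrophoresis; gain-of-signal fitted relative to DMSO.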

For assay [17], the target named is Oxysterols receptor LXR-alpha (Homo sapiens) (UniProt Q13133). The assay is described as follows: ATG_LXRa_TRANS: Attagene TRANS-FACTORIAL HepG2 Assay for human Liver X Receptor alpha (LXRa) (AID 2282980; active means hit-call score of the fitted dose curve at least 0.9, where 1 is the maximum). Particulars: HepG2 Attagene TRANS reporter, LXRa transactivation. In outline: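 HepG2 cells were transiently transfected with multiplexed reporter units driven by chimeric LXRa–GAL4 fusion proteins, then dosed for 24 h. Reporter mRNA was quantified by RT-PCR, fluorescent labelling and capillary electrophoresis; gain of signal fitted against DMSO baseline.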

Assay [18] in a line: ATG_M_19_TRANS: Attagene TRANS-FACTORIAL HepG2 Assay for M19 Transcription Factor (Internal Marker) (AID 2282974; active means hit-call score of the fitted dose curve at least 0.9, where 1 is the maximum). The settings on record: HepG2 Attagene TRANS-FACTORIAL M19 internal marker reporter. The essentials: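 Transfected HepG2 (GAL4-UAS MRTUs), 24 h compound, TriZol RNA, DNase-treated RT, reporter PCR, FAM label, HpaI digest, CE fluorescence; gain vs DMSO.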

The record followed here is PubChem BioAssay (EPA / NIEHS).

Inconclusive results are not listed. Activity calls are given as the source filed them. How the source made its calls, unless noted: active means hit-call score of the fitted dose curve at least 0.9, where 1 is the maximum; inactive means score below 0.9.

Usually AC50 stands for the concentration at which the activity in the assay is half-maximal.

Nuclear respiratory factor 1 (Homo sapiens), sequence (Q16656 whole entry, looked up): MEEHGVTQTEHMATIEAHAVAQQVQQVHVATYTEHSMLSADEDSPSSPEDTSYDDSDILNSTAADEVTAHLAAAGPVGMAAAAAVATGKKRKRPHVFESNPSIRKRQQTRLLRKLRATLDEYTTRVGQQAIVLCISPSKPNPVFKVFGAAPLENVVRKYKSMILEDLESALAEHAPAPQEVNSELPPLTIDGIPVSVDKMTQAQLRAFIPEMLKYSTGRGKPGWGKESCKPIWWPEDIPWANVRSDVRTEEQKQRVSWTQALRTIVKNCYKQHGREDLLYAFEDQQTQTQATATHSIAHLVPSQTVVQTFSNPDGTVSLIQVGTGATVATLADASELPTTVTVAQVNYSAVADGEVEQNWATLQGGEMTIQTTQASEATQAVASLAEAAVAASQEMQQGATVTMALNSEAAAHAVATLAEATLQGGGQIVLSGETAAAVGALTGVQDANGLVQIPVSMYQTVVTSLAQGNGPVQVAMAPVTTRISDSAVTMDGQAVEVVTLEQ
Transcriptional activator Myb (Homo sapiens), sequence (P10242 whole entry, looked up): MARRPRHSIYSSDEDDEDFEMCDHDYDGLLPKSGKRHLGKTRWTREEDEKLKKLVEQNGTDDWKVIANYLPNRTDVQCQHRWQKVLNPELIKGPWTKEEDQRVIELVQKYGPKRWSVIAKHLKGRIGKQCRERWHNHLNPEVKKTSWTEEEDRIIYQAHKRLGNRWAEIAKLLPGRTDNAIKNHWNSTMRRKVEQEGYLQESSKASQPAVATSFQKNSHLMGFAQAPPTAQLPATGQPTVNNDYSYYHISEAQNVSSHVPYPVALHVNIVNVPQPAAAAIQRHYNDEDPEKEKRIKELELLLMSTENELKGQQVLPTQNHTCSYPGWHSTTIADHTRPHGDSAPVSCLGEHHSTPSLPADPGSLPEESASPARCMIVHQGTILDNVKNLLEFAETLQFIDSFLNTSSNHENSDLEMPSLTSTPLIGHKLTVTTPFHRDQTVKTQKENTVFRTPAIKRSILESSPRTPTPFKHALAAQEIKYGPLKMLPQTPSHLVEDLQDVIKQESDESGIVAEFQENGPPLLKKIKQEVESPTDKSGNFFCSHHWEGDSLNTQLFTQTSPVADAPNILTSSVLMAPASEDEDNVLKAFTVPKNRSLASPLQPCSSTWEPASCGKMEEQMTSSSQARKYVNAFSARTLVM
Glucocorticoid receptor (Homo sapiens), sequence (P04150 whole entry, looked up): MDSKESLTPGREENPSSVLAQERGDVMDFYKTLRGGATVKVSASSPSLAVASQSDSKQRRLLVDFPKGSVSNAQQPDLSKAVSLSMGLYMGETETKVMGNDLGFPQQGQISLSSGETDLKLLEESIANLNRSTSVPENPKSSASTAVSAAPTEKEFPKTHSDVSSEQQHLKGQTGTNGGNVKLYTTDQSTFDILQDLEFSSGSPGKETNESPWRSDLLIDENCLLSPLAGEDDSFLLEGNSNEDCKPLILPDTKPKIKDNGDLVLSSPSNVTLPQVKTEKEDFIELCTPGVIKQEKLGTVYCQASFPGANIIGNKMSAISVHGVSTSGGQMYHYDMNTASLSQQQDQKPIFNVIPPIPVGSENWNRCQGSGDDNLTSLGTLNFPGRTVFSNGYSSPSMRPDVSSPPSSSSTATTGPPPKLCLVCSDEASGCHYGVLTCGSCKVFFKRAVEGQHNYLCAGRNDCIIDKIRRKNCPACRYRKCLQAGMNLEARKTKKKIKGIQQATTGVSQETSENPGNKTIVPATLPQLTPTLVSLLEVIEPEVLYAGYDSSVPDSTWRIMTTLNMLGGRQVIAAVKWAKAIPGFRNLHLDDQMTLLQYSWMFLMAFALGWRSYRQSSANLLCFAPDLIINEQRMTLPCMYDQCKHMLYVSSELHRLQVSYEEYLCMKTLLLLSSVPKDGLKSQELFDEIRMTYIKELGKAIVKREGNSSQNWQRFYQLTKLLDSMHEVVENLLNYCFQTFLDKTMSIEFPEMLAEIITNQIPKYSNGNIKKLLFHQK
Hepatocyte nuclear factor 4-alpha (Homo sapiens), sequence (P41235 whole entry, looked up, the tested form may be a part): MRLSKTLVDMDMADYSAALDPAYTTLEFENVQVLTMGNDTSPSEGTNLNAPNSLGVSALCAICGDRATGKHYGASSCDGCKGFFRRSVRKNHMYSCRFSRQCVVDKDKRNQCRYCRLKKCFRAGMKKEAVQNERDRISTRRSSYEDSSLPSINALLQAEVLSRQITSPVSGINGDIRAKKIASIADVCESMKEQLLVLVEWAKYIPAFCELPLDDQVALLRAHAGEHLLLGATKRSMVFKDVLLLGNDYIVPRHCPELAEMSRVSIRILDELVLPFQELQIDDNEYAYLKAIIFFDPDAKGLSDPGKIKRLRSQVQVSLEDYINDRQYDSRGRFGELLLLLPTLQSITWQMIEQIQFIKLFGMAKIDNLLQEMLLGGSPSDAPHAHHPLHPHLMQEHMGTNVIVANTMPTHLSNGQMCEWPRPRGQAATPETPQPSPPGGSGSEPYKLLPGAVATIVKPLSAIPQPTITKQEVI
X-box-binding protein 1 (Homo sapiens), sequence (P17861 whole entry, looked up): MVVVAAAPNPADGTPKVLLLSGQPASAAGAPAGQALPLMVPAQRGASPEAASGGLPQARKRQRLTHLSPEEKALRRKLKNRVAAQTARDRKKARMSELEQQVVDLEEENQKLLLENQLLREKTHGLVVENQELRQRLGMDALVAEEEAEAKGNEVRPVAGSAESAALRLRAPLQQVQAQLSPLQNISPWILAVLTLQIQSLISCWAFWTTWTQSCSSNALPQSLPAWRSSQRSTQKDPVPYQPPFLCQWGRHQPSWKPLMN
Nuclear receptor subfamily 4 group A member 2 (Homo sapiens), sequence (P43354 whole entry, looked up, the tested form may be a part): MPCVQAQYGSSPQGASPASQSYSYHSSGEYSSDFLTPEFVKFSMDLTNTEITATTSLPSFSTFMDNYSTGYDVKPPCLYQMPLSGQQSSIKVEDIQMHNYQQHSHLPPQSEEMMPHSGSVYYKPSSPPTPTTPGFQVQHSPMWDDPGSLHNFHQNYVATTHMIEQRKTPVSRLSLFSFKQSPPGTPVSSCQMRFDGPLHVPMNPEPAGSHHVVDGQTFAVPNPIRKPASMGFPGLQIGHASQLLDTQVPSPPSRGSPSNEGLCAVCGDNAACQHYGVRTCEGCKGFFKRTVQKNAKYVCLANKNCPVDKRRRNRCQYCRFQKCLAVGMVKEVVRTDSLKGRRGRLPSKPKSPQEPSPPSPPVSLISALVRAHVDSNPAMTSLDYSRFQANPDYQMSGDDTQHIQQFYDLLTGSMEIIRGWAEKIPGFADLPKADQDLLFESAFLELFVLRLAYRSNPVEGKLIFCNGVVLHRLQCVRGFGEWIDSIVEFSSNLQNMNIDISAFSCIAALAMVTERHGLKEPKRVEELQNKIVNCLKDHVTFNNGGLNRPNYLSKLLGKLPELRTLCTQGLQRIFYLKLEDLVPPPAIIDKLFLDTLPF
Nuclear receptor subfamily 1 group I member 3 (Homo sapiens), sequence (Q14994 whole entry, looked up, the tested form may be a part): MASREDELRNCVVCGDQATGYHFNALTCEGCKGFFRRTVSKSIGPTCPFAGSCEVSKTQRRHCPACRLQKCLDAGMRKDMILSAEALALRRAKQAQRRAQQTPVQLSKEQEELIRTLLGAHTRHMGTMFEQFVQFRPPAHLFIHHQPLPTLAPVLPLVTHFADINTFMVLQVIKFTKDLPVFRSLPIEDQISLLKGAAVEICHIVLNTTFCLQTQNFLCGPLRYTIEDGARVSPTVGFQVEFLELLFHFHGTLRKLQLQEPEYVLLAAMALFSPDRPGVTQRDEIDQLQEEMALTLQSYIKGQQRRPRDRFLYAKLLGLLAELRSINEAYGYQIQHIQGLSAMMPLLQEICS
Estrogen receptor (Homo sapiens), sequence (P03372 whole entry, looked up, the tested form may be a part): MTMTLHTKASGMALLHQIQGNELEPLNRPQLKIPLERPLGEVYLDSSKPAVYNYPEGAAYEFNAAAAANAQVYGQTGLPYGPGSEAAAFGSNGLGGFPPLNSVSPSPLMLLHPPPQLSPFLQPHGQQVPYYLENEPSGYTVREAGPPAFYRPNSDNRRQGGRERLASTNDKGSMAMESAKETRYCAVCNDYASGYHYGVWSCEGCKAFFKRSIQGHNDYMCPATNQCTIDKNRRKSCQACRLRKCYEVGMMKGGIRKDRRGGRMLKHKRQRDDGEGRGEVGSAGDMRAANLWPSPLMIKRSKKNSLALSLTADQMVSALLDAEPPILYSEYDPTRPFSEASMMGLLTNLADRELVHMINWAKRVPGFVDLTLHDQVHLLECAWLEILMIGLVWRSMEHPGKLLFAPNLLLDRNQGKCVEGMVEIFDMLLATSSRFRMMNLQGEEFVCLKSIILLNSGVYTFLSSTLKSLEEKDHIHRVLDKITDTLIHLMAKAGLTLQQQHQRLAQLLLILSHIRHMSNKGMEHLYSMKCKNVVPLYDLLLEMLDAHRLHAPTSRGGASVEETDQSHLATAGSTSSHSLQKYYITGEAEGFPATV
Oxysterols receptor LXR-alpha (Homo sapiens), sequence (Q13133 whole entry, looked up, the tested form may be a part): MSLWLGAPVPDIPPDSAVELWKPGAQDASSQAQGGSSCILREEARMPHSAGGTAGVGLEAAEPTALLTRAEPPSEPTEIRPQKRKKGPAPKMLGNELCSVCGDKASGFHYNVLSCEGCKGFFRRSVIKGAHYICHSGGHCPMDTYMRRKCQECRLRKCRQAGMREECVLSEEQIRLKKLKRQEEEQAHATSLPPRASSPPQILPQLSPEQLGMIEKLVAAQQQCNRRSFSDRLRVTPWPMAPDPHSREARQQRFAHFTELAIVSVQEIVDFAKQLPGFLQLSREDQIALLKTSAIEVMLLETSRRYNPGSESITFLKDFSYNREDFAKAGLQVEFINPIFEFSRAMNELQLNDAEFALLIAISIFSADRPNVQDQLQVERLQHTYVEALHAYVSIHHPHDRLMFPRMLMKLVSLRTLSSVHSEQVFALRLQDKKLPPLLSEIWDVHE

As to `CCOc1ccc2[nH]cc(C(=O)NCc3ccccc3)c(=O)c2n1`, the call in assay [1], in [2], in [4], in assay [5], in assay [6] and in [7] was inactive. The molecule was called inactive in assay [8], in assay [9], in assay [10], in assay [11], in assay [12] and in assay [13]. Moreover, the AC50 in assay [3] was 27.6 µM (active).

With `OCCNCCO`, the molecule was classed as inactive in assay [1], in assay [2], in assay [3], in assay [14], in assay [5] and in assay [6]. In addition, the result in [15], in assay [7], in [8], in assay [9], in assay [11] and in assay [12] was inactive. Moreover, the molecule was classed as inactive in [13].

For `C[C@]12C=CC(=O)C=C1CC[C@H]1[C@@H]3C[C@@H](O)[C@](O)(C(=O)CO)[C@@]3(C)C[C@H](O)[C@@]12F`, the outcome in assay [1], in assay [2], in [3], in assay [5], in [17] and in assay [7] was inactive. Also, the result in assay [8], in assay [10], in assay [11], in assay [12] and in assay [13] was inactive. The results for the AC50 in [16] and in assay [15] were 37.2 µM (active) and 0.0585 µM (active), respectively.

For `CC1(C)C(=O)N(Cl)C(=O)N1Cl`, the molecule was called inactive in assay [1], in assay [2], in assay [3], in assay [5], in [18] and in assay [7]. For the same molecule, the molecule was called inactive in assay [11], in assay [12] and in [13].

In the case of `CCCCCCCCCCCCCCO`, the AC50 in assay [1] was 100 µM (active); in assay [11], 168 µM (active); in assay [13], 179 µM (active). Besides, the result in assay [2], in assay [3], in [5], in assay [18], in [9] and in assay [12] was inactive.

As to `O=C1CN(N=Cc2ccc([N+](=O)[O-])o2)C(=O)N1`, the molecule was called inactive in [1], in [2], in [3], in assay [5], in assay [18] and in [15]. The outcome in assay [8], in assay [9] and in [11] was inactive.
